Inconclusive results are not listed. Calls of active or inactive are those of the source. Calls follow the shape of the dose curve; as a rule, active = well fitted curve in the direction sought with a large enough effect; inconclusive = small, poorly fitted or top-dose-only effect, or another doubt; inactive = no such curve, though single readings can be large; an effect the other way counts as inactive or inconclusive.
Legend:
[1] = target: alpha-glucosidase (Oryza sativa, rice) (UniProt Q653V4); experiment: Counterscreen for Glucocerebrosidase Inhibitors: qHTS Assay for Rice alpha-Glucosidase at pH 5.0 (AID 997)
Summary of the method: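 Rice alpha-glucosidase (4 nM final) with 400 uM 4-methylumbelliferyl-alpha-D-glucopyranoside in citrate buffer pH 5.0, 20 min at room temperature, stopped at pH 10; fluorescence 365/440 nm, compounds 0.7 nM–77 uM, AC50 from Hill fits.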

[2] = target: DNA repair nuclease/redox regulator APEX1 (Homo sapiens) (UniProt P27695); experiment: qHTS Validation Assay for Inhibitors of the Human Apurinic/apyrimidinic Endonuclease 1 (APE1) (AID 1705; also: potency is read from the fitted curve at half-maximal effect)
DNA repair nuclease/redox regulator APEX1 (Homo sapiens), sequence (P27695 whole entry, looked up): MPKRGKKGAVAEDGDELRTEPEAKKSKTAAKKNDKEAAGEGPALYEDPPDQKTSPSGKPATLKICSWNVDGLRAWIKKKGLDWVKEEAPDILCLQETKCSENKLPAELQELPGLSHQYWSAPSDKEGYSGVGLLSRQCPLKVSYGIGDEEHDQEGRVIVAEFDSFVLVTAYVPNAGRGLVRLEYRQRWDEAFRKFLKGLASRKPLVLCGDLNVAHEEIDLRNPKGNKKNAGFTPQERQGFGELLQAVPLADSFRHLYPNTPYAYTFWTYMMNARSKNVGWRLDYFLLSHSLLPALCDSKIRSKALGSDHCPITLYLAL
Summary of the method: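 Endonuclease activity of human APE1 is followed as dequenching when the enzyme incises a tetrahydrofuran abasic site in a short duplex labelled 5'-TAMRA/3'-BHQ-2 (50 nM final), after 15 min enzyme–compound preincubation at room temperature.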

[3] = Counterscreen for APE1 Inhibitors: Fluorescent Dye Displacement Validation Assay (AID 1707)
Summary of the method: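 Thiazole Orange displacement from dsDNA: 250 nM ThO with 50 nM TAMRA-labelled abasic-site (tetrahydrofuran) duplex in 50 mM Tris-HCl pH7.5, 50mM NaCl, 2 mM MgCl2, 0.01% Tween-20. Loss of endpoint fluorescence (ex 480 nm, em 540 nm) flags DNA binders.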

[4] = qHTS for differential inhibitors of proliferation of Plasmodium falciparum line 7G8 (AID 1815);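 also: parasite growth measured after three days of incubation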; also: potency is read from the fitted curve at half-maximal effect
[5] = qHTS for differential inhibitors of proliferation of Plasmodium falciparum line GB4 (AID 1816); settings: Potency: Plasmodium falciparum GB4 proliferation inhibition;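 also: parasite growth measured after 72 h incubation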; also: potency is read from the fitted curve at half-maximal effect
[6] = qHTS for differential inhibitors of proliferation of Plasmodium falciparum line 3D7 (AID 1876); also: potency is read from the fitted curve at half-maximal effect
[7] = qHTS for differential inhibitors of proliferation of Plasmodium falciparum line Dd2 (AID 1882); settings: Potency: Plasmodium falciparum Dd2 proliferation inhibition; also: nearly all actives have a fitted effect of over 65% in size; also: potency is read from the fitted curve at half-maximal effect
Summary of the method: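 SYBR Green I DNA fluorescence read-out, ex 485/em 535 nm. Signals were normalized to 0.29 uM artemisinin and DMSO wells, then corrected using vehicle-only plates flanking each stack. Parasite growth ran 72 h in erythrocytes before lysis.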

[8] = Cell Viability - LYMP2-018 (AID 985);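 also: compound exposure lasted 24 hr at 37 °C; nearly all actives have a fitted effect of over 50% in size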; also: potency is read from the fitted curve at half-maximal effect
Summary of the method: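 Human lymphoblastoid cells (2500/well) were pre-incubated 5 hr at 37 C, then exposed to compounds for 24 hr at 37 C in complete medium. Viability was read as intracellular ATP by CellTiter-Glo luminescence; AC50 values came from Hill-equation fits.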

[9] = Cell Viability - LYMP2-020 (AID 986); also: nearly all actives have a fitted effect of over 55% in size; also: potency is read from the fitted curve at half-maximal effect
Summary of the method: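 Human lymphoblastoid cells, 2500/well, were pre-incubated 5 hr at 37 C, then exposed to compounds for 24 hr at 37 C in complete medium. Intracellular ATP was read by CellTiter-Glo luminescence, and AC50 was derived by Hill fitting of concentration-response data.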

[10] = Cell Viability - LYMP2-022 (AID 987); also: nearly all actives have a fitted effect of over 55% in size; also: potency is read from the fitted curve at half-maximal effect
Summary of the method: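 Human lymphoblastoid cells, 2500/well, preincubated 5 hr at 37 C, then exposed to compounds over a concentration range for 24 hr at 37 C in complete medium. Viability read as intracellular ATP by CellTiter-Glo luminescence after 30 min at room temperature; AC50 from Hill fits.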

[11] = Cell Viability - LYMP2-024 (AID 988); also: nearly all actives have a fitted effect of over 60% in size; also: potency is read from the fitted curve at half-maximal effect
Summary of the method: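 Human lymphoblastoid cells (2500/well) in complete medium were preincubated 5 hr at 37 C, then exposed to compounds for 24 hr at 37 C. Intracellular ATP was read by CellTiter-Glo luminescence; AC50 from Hill-equation fits of concentration-response data.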

[12] = Cell Viability - LYMP2-026 (AID 989); also: nearly all actives have a fitted effect of over 50% in size; also: potency is read from the fitted curve at half-maximal effect
Summary of the method: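 Human lymphoblastoid cells (2500/well) in complete medium were preincubated 5 hr at 37 C, then exposed to compounds for 24 hr at 37 C. Cellular ATP was read by CellTiter-Glo luminescence; AC50 from Hill-equation fits of concentration-response data.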

[13] = Cell Viability - LYMP1-002 - Assay at 24 hr (AID 993); also: potency is read from the fitted curve at half-maximal effect
Summary of the method: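 Human lymphoblastoid LYMP1-002 cells, 2500/well in complete medium, were treated with compounds for 24 h at 37 C; intracellular ATP was read by CellTiter-Glo luminescence. AC50 values came from Hill-equation fits of qHTS concentration-response data.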

[14] = Cell Viability - LYMP1-002 - Assay at 40 hr (AID 994); also: nearly all actives have a fitted effect of over 60% in size; also: potency is read from the fitted curve at half-maximal effect
Summary of the method: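 Human lymphoblastoid cells, 2500/well in complete medium, were preincubated 5 hr at 37 C, then exposed to compounds for 40 hr at 37 C. Intracellular ATP was read by CellTiter-Glo luminescence after 30 min at room temperature; AC50 from Hill-equation fits.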

[15] = target: Endonuclease 4 (Escherichia coli (strain K12)) (UniProt P0A6C1); experiment: Counterscreen for APE1 Inhibitors: qHTS Validation Assay for Inhibitors of Endonuclease IV (AID 1708)
Summary of the method: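 Cleavage of a quenched abasic-site DNA duplex (50 nM, 5'-TAMRA, 3'-BHQ-2) by 2 nM enzyme is followed as fluorescence increase. Compounds are preincubated with enzyme 15 min at room temperature before substrate addition.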

[16] = qHTS for differential inhibitors of proliferation of Plasmodium falciparum line D10 (AID 1877);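 also: parasites grown with compound for 72 h before DNA staining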; also: potency is read from the fitted curve at half-maximal effect
[17] = qHTS for differential inhibitors of proliferation of Plasmodium falciparum line W2 (AID 1883); settings: Potency: Plasmodium falciparum W2 proliferation inhibition;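 also: parasites grown with compound for 72 h before lysis and staining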; also: potency is read from the fitted curve at half-maximal effect
[18] = target: Alpha-galactosidase A (Homo sapiens) (UniProt P06280); experiment: Counterscreen for Glucocerebrosidase Inhibitors: qHTS Assay for Human alpha-Galactosidase at pH 4.5 (AID 992)
Alpha-galactosidase A (Homo sapiens), sequence (P06280 whole entry, looked up): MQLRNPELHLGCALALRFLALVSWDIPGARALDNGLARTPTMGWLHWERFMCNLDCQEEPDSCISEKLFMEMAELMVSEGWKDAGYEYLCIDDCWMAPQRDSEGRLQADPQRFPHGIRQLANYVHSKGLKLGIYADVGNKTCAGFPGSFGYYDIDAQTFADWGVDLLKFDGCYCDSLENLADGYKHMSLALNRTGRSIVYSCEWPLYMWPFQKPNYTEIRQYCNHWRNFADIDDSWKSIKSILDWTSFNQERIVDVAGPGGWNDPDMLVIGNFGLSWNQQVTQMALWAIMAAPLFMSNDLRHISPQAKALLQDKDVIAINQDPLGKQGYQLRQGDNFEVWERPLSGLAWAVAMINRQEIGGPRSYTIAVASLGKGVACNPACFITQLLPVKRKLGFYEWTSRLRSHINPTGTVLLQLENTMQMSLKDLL
Summary of the method: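 Enzyme at 2 nM final was combined with compound (0.7 nM to 77 uM) and 80 uM 4-methylumbelliferyl alpha-D-galactopyranoside in 50 mM citric acid, 0.005% Tween-20, pH 4.5. After 20 min at room temperature, fluorescence was read (Ex 365/Em 440 nm); AC50 came from Hill fits.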

Measured: Potency

CN(C)c1nc2c(Br)c(Br)c(Br)c(Br)c2[nH]1
inactive: [1] | [2] | [3] | [4] | [5] | [6] | [7]

O=c1cc(-c2ccccc2)oc2ccccc12
inactive: [8] | [9] | [10] | [11] | [12] | [13] | [14]

COc1ccccc1CNCCCCCCNCCCCCCCCNCCCCCCNCc1ccccc1OC
active: [4] 1.41 µM | [5] 2.24 µM | [6] 0.891 µM | [16] 2.24 µM | [7] 4.47 µM | [17] 1 µM
inactive: [1] | [3] | [15]

Nc1nc2ccc([N+](=O)[O-])cc2s1
inactive: [8] | [9] | [10] | [11] | [12] | [13] | [14]

C#C[C@]1(O)CC[C@H]2[C@@H]3CCc4cc(O)ccc4[C@H]3CC[C@@]21C
inactive: [8] | [9] | [10] | [11] | [12] | [13]

N#C/C(=C\c1c[nH]c2ccccc12)C(=O)c1ccc(O)c(O)c1
inactive: [18] | [1] | [2] | [15]
active: [5] 12.6 µM | [6] 12.6 µM | [16] 15.8 µM | [17] 8.91 µM

CN1[C@@H]2CC[C@H]1CC(OC(c1ccccc1)c1ccccc1)C2 (some centres undefined)
inactive: [1]

CCCCCCCCCCCCCCCCCC(=O)O
inactive: [8] | [9] | [10] | [11] | [12] | [13] | [14]

CN1CCc2cccc3c2C1Cc1ccc(O)c(O)c1-3 (centres undefined)
active: [4] 2.24 µM | [5] 2.24 µM | [6] 2 µM | [16] 2.24 µM | [7] 6.31 µM | [17] 2.24 µM
inactive: [3] | [15]

CN(C)c1ccc(N=NS(=O)(=O)O)cc1
inactive: [8] | [9] | [10] | [11] | [12] | [13] | [14]

Cn1cc(C2=C(c3ccc(Cl)cc3Cl)C(=O)NC2=O)c2ccccc21
active: [2] 35.5 µM | [4] 10 µM | [17] 7.08 µM
inactive: [18] | [1] | [3]

CCCCCCCCCCCCCCCCCC(=O)OC(CC(=O)O)C[N+](C)(C)C (centres undefined)
inactive: [2] | [3] | [4] | [5] | [6] | [16] | [7] | [17]

O=C(O)c1cc(O)c(O)c(O)c1
inactive: [8] | [9] | [10] | [11] | [12] | [13] | [14]

c1ccc2sc(SSc3nc4ccccc4s3)nc2c1
inactive: [8] | [9] | [10] | [11] | [12] | [13] | [14]

Nc1ccc(O)c([N+](=O)[O-])c1
inactive: [8] | [9] | [10] | [11] | [12] | [13] | [14]

COc1ccccc1N1CCN(CCCCNS(=O)(=O)c2cccc3c(N(C)C)cccc23)CC1
active: [4] 7.94 µM | [5] 14.1 µM | [6] 10 µM | [7] 10 µM | [17] 3.55 µM
inactive: [1] | [2] | [3]

NCCO
inactive: [8] | [9] | [10] | [11] | [12] | [13] | [14]

O=C1O/C(=C/Br)CCC1c1cccc2ccccc12 (centres undefined)
active: [17] 11.2 µM
inactive: [3] | [15] | [16] | [7]

Cc1ccc(O)c(N=Nc2ccccc2)n1
active: [4] 11.2 µM | [5] 12.6 µM | [17] 10 µM
inactive: [18] | [1] | [2] | [3]

CC(C)Cc1ccc([C@H](C)C(=O)O)cc1
inactive: [1] | [3] | [4] | [5] | [6] | [16] | [7] | [17]

Oc1cc(O)cc(/C=C/c2ccc(O)c(O)c2)c1
active: [5] 8.91 µM | [6] 10 µM | [7] 12.6 µM | [17] 10 µM
inactive: [2] | [15]

COc1ccc(NC(=O)/C=C/c2ccc(Cl)cc2)cc1
active: [4] 10 µM | [5] 11.2 µM | [6] 11.2 µM | [16] 8.91 µM | [17] 10 µM
inactive: [2] | [3]

COc1cc(CNC(=O)CCCC/C=C/C(C)C)ccc1O
inactive: [9] | [10] | [11] | [12] | [13] | [14]

C[N+]1(C)CCC(OC(=O)C(c2ccccc2)c2ccccc2)CC1
inactive: [18] | [1]

Nc1ccc([N+](=O)[O-])cc1O
inactive: [8] | [9] | [10] | [11] | [12] | [13] | [14]

C=C[C@H]1CN2CC[C@@H]1C[C@@H]2[C@@H](O)c1ccnc2ccc(OC)cc12
inactive: [1]

CC(C)(C=O)Cc1cc(C(C)(C)C)c(O)c(C(C)(C)C)c1
inactive: [18] | [1] | [2] | [3] | [4] | [5] | [6] | [16] | [7] | [17]

CCCOC(=O)c1ccc(O)cc1
inactive: [8] | [9] | [10] | [11] | [12] | [13] | [14]

N=C1N=C(N)c2cc3ccccc3cc21
active: [8] 39.8 µM | [9] 39.8 µM | [10] 39.8 µM | [11] 39.8 µM | [12] 39.8 µM | [13] 39.8 µM | [14] 39.8 µM

Oc1cc2c(cc1O)CN(C(=S)NCCc1ccc(Cl)cc1)CCC2
active: [4] 8.91 µM | [16] 12.6 µM | [7] 8.91 µM
inactive: [18] | [1] | [3] | [15]

COc1cc(/C=C/C(=O)CC(=O)/C=C/c2ccc(O)c(OC)c2)ccc1O
active: [8] 39.8 µM | [9] 31.6 µM | [10] 25.1 µM | [11] 25.1 µM | [12] 31.6 µM | [13] 39.8 µM | [14] 39.8 µM

C#CCN1C(C)=C(C(=O)OC)C(c2cccc([N+](=O)[O-])c2)C(C(=O)OCC)=C1C (centres undefined)
inactive: [3]
active: [4] 7.94 µM | [5] 7.08 µM | [6] 11.2 µM | [16] 14.1 µM | [7] 12.6 µM | [17] 4.47 µM

CC1(C)S[C@@H]2[C@H](NC(=O)[C@H](N)c3ccccc3)C(=O)N2[C@H]1C(=O)O
inactive: [8] | [9] | [10] | [11] | [12] | [13] | [14]

O=C(O)/C=C\C(=O)O
inactive: [8] | [9] | [10] | [11] | [12] | [13] | [14]

CN(C)c1ccc(C(=C2C=CC(=[N+](C)C)C=C2)c2ccccc2)cc1
active: [8] 0.199 µM | [9] 0.316 µM | [10] 0.126 µM | [11] 0.199 µM | [12] 0.316 µM | [13] 0.794 µM | [14] 1 µM

CC[C@@H](C)[C@H]1O[C@]2(CC[C@@H]1C)C[C@@H]1C[C@@H](C/C=C(\C)[C@@H](O[C@H]3C[C@H](OC)[C@@H](O[C@H]4C[C@H](OC)[C@@H](O)[C@H](C)O4)[C@H](C)O3)[C@@H](C)/C=C/C=C3\CO[C@@H]4[C@H](O)C(C)=C[C@@H](C(=O)O1)[C@]34O)O2
active: [4] 2 µM | [5] 1.12 µM | [6] 0.794 µM | [16] 2.51 µM | [7] 1.78 µM | [17] 1 µM
inactive: [3]

CN=c1nc(-c2ccccc2)n(-c2ccccc2)s1
inactive: [18] | [1] | [2] | [3] | [7]
active: [4] 10 µM | [5] 10 µM | [17] 10 µM

C=C[C@@H]1CN2CC[C@@H]1C[C@H]2[C@H](O)c1ccnc2ccc(OC)cc12
inactive: [2] | [3]
active: [7] 0.316 µM

Brc1c(Br)c(Br)c2n[nH]nc2c1Br
inactive: [1] | [15] | [4] | [5] | [6] | [16] | [7]

CCCCCC(O)c1cccc(OCc2ccc3ccccc3n2)c1 (centres undefined)
inactive: [2] | [3]
active: [4] 6.31 µM | [5] 10 µM | [16] 15.8 µM | [7] 7.94 µM | [17] 6.31 µM

Source: PubChem BioAssay (NCATS)
